# About 14,000 (4.5%) of roughly 310,000 compounds showed an effect of 50% or more. Effects have a minus sign here. Only a selection was taken, and strong results are over-represented in it overall.
# Molecular target: human ether-à-go-go-related gene (hERG) potassium channel (human, UniProt Q12809)
# Test: primary screen, population patch clamp on CHO cells stably expressing hERG; higher = less effect of the substance
# 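Also: peak tail current of the secondary pulse compared with the same well before compound.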
# Chain of human ether-à-go-go-related gene (hERG) potassium channel (Q12809 whole entry, looked up): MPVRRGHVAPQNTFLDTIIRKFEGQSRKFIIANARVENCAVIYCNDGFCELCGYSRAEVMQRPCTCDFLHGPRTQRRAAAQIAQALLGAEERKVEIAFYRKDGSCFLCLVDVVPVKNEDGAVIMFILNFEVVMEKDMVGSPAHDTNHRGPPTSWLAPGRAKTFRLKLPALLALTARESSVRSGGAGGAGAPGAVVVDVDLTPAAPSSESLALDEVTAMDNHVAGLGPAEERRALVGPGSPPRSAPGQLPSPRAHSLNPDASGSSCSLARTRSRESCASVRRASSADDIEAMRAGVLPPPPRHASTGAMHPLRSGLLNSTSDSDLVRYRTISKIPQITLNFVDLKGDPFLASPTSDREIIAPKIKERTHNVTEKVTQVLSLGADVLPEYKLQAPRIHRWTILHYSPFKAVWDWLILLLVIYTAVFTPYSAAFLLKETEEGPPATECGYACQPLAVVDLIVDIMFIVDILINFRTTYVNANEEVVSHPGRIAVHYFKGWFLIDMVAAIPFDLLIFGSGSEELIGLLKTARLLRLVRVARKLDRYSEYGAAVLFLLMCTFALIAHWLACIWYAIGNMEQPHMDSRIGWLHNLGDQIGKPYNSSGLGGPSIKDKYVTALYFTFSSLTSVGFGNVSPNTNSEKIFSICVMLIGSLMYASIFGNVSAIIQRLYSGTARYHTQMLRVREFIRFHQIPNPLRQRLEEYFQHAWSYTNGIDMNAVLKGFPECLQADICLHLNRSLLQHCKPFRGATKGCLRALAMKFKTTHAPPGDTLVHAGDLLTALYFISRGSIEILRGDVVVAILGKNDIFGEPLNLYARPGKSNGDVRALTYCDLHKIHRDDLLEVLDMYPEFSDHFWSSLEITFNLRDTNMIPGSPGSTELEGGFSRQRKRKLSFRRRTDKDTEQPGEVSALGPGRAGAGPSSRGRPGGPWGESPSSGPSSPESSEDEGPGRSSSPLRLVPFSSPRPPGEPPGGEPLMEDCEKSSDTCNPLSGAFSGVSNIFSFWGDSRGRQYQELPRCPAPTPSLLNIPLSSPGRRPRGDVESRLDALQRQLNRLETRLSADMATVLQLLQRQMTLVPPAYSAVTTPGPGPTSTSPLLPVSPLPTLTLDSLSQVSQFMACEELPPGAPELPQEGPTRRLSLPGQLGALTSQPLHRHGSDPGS
row,Compound,"hERG current change (%, negative = inhibition) at 10uM"
1,CN1CCc2c(sc(NC(=O)c3ccc(S(=O)(=O)N4CCCCCC4)cc3)c2C(N)=O)C1,5.51%
2,COc1ccc(N(C)S(=O)(=O)c2cccc(C(=O)Nc3nc(C)c(C(C)=O)s3)c2)cc1,7.14%
3,CC(=O)N1CCCc2cc(S(=O)(=O)N3CCCC(C(=O)Nc4ccccc4C)C3)ccc21 (stereo not shown),10.9%
4,CC1(c2ccccc2)NC(=O)N(CC(=O)NC(=O)NC2CCCC2)C1=O (stereo not shown),0.115%
5,CSCC[C@H](NC(=O)OC(C)(C)C)c1nnc(SCc2ccccc2)o1,-51.3%
6,O=C(NCc1ccccc1)C1CCCN(S(=O)(=O)c2ccc(-n3cnnn3)cc2)C1 (stereo not shown),2.94%
7,O=C(c1ccc([N+](=O)[O-])cc1)N1CCN(C(=O)c2cccnc2)CC1,-15.7%
8,O=C1N/C(=N\N=C\c2cccs2)SC1Cc1ccc(Cl)c(Cl)c1 (stereo not shown),16.1%
9,CN(C)/C=C/C(=C\C(=O)C(F)(F)F)Nc1ccc(C(F)(F)F)cc1,2.83%
10,CC(=O)Nc1ccc(C(=O)N2CCN(S(=O)(=O)c3ccc4c(c3)OCCCO4)CC2)cc1,5.45%
11,CC1=CC(C)(C)N(C(=O)CSc2nnc(N)s2)c2ccccc21,6.19%
12,COc1ccc(Cl)cc1NC(=O)NCC1CCN(Cc2cc(C)ccc2C)CC1,-67.7%
13,Cc1ccc(S(=O)(=O)N[C@H](C(=O)N2CCC(C(=O)N[C@@H](CC(=O)O)C(=O)O)CC2)C(C)C)cc1,24.9%
14,O=C1CN(CC(=O)Nc2ccc(Cl)cc2)CCN1,-4.87%
15,COc1ccc(CCNC2CCCCC2)cc1.O=C(O)C(=O)O,-15.9%
16,O=C(O)C1CCN(C(=O)c2ccco2)CC1,9.94%
17,CCNc1nc(NCC)nc(NS(=O)(=O)c2ccc(N)cc2)n1,22.7%
18,O=C(C1CCCN(S(=O)(=O)c2ccc(F)cc2)C1)N1CCCCC1 (stereo not shown),6.09%
19,COc1ccccc1NC(=S)NC(=O)C(C)C,-21.8%
20,CC1Cc2ccccc2N1C(=O)COC(=O)C1(c2ccccc2F)CCCC1 (stereo not shown),-5.21%
21,CCN1CCN(c2nc3c(c(=O)[nH]c(=O)n3C)n2Cc2ccccc2)CC1,-27.7%
22,CN1CCN(C(c2cc3cc4c(cc3[nH]c2=O)OCCO4)c2nnnn2C2CCCC2)CC1 (stereo not shown),-9.91%

row,Compound,"hERG current change (%, negative = inhibition) at 10uM"
1,O=C(CSc1nnnn1C1CCCC1)Nc1cccc(NC(=O)c2ccco2)c1,-55.9%
2,Cc1nc2c3cc(F)ccc3n(Cc3ccccc3)c2s1,4.24%
3,CC1=C/C(=C\C=C(C#N)C#N)N(C)c2ccccc21,9.34%
4,Cc1c(CNCCc2ccccc2)c(C(=O)O)c(C)n1-c1ccccc1,12.1%
5,c1ccc2c(NCC3CCCO3)nc(-c3ccncc3)nc2c1 (stereo not shown),-14.6%
6,COc1ccc(NC(=O)c2ccc(Cn3cc(Cl)cn3)cc2)cc1,1.21%
7,CC(C)COc1nc2ccccc2nc1N1CCN(C)CC1,-72.9%
8,OCCC1CN(Cc2cnc(N3CCCC3)s2)CCN1C1CCCC1 (stereo not shown),-7.38%
9,COc1ccc(CCn2c(=O)[nH]c3cc(C(=O)NCCN4CCOCC4)ccc3c2=O)cc1OC,0.353%
10,CC(=O)N1N=C(c2ccccc2)CC1c1ccccc1[N+](=O)[O-] (stereo not shown),2.95%
11,O=C(c1ccc(F)cc1)N1CCN(C(=O)c2ccc([N+](=O)[O-])cc2)CC1,-63.2%
12,CN(CC(=O)Nc1cccc(F)c1)C(=O)/C=C/c1ccc(Br)s1,13.2%
13,CN(C)CCCn1c2c(c(SCC(=O)Nc3ccc4c(c3)OCO4)nc1=O)CCC2,-10.7%
14,O=C(Nc1cccc(S(=O)(=O)N2CCCC2)c1)c1cccc(S(=O)(=O)N2CCOCC2)c1,-15.5%
15,COc1cc(C(=O)NCCC2=CCCCC2)ccc1OC1CCN(C(C)=O)CC1,2.98%
16,COc1cc2nc(CN3CCN(S(=O)(=O)c4ccc(C)c(C)c4)CC3)[nH]c(=O)c2cc1OC,-16.8%
17,CCc1ccc(C(=O)Nc2cccc(-c3nn[nH]n3)c2)s1,16.9%
18,O=C(Nc1ccccc1N1CCN(C(=O)c2ccc(Cl)cc2)CC1)c1cccnc1,-73.2%
19,CCO[C@@H]1OC(C(=O)N2CCOCC2)=C[C@H](c2cn(C(C)=O)c3ccccc23)[C@H]1CCCO,-20.3%
20,COc1ccc(NC(=O)CN2CCN(CC(=O)Nc3ccccc3Cl)CC2)cc1,-74.1%
21,CCCc1nc2oc3cc(OC)ccc3c(=O)c2c(=O)n1CCc1ccccc1,-38.3%
22,CCOC(=O)C(C)Oc1ccc(OCc2ccccc2)cc1 (stereo not shown),20.1%

row,Compound,"hERG current change (%, negative = inhibition) at 10uM"
1,CSCC[C@H](NC(=O)OCc1ccccc1)C(=O)O,-2.24%
2,OCC1(Cc2ccccc2C(F)(F)F)CCN(Cc2cccc3cnccc23)CC1,-11%
3,CCCNc1c(NS(=O)(=O)c2ccc(C3CCCCC3)cc2)c(=O)oc2ccccc12,21.9%
4,Cc1[nH]c2c(C)cccc2c1CN1CCC(CO)(Cc2ccccc2)CC1,-62.2%
5,O=C(Cc1ccc(S(=O)(=O)N2CCOCC2)s1)N1CCN(c2cccc(C(F)(F)F)c2)CC1,-31.7%
6,COc1ccccc1-n1c(=O)c2c3c(sc2n2c(SC(C)C)nnc12)CCC3,-4.22%
7,O=C(CN1CCN(c2ccccc2)CC1)Nc1ccc(OCc2ccccc2)cc1,2.44%
8,COc1ccc(N2CCN(C(=O)c3cc(C)on3)CC2)cc1,6.64%
9,CCOC(=O)N1CCN(C/C(C)=C/c2ccccc2)CC1,-25.1%
10,OC(COc1ccc2cc(Br)ccc2c1)CN1CCOCC1 (stereo not shown),-48.4%
11,CC(=O)c1cc(C(=O)Nc2ccc3ccccc3c2)c(C)o1,13.8%
12,CC(C)(C)NCC(O)COCc1ccc(Cl)cc1.Cl (stereo not shown),-24.6%
13,O=C(CN1C(=O)C(c2ccc(F)cc2)=NC12CCCC2)Nc1ccc(F)cc1,-5.39%
14,COc1ccc(CCN(C)C2CC(=O)N(c3ccccc3)C2=O)cc1OC (stereo not shown),-5.77%
15,COc1ccc(S(N)(=O)=O)cc1C(=O)OCCCOC(=O)c1cc(S(N)(=O)=O)ccc1OC,4.29%
16,Cc1ccc(C(=O)N2CCCC(Nc3ccc(C)c(C)c3)C2)c(=O)[nH]1 (stereo not shown),-50.3%
17,Cc1nn(C)c(C)c1NC(=O)CSc1nnc(C)n1-c1ccccc1,-0.523%
18,CN(Cc1ccccc1)S(=O)(=O)c1ccc(NS(C)(=O)=O)cc1,-55.5%
19,COc1ccccc1CCNC(=O)CCn1c(=O)c2cccn2c2ccc(F)cc21,5.9%
20,Cc1ccc(C(=O)N/C(=C\c2cccs2)C(=O)N2CCCCCC2)cc1,-50.7%
21,CN(Cc1nccn1C)C(=O)C1CCC(=O)N(Cc2cccc(C(F)(F)F)c2)C1 (stereo not shown),-9.93%
22,COc1cccc(-c2nn(-c3ccc(C)cc3)cc2C(=O)N(C)CC(=O)Nc2cccc(F)c2)c1,0.34%

row,Compound,"hERG current change (%, negative = inhibition) at 10uM"
1,CNC(=O)c1c(NC(=O)c2ccc(S(=O)(=O)N3CCCCC3C)cc2)sc2c1CCN(C)C2 (stereo not shown),-3.92%
2,Cc1cc(C)cc(NC(=S)N2CCN(S(=O)(=O)c3ccccc3)CC2)c1,0.86%
3,Cc1ccc(C)c2[nH]c(=O)c(CN(Cc3ccco3)S(=O)(=O)c3ccc4c(c3)OCCO4)cc12,9.44%
4,COc1ccc(NC(=O)c2cn3c(nc4ccccc43)c(C#N)c2C)cc1,3.29%
5,Cc1ccc2c(c1)C1CN(C)CCC1N2C(=O)Cc1cccs1.Cl (stereo not shown),-46.9%
6,CN(C)CCCN(C(=O)COc1ccccc1)c1nc2c(Cl)cccc2s1.Cl,-66.9%
7,Cc1ccn2cc(-c3cccc(NC(=O)c4cccs4)c3)nc2c1,-48.7%
8,COc1ccc(CCNC(=O)c2ccc3nc(-c4ccco4)c(-c4ccco4)nc3c2)cc1OC,-0.346%
9,O=C(CNc1ccccc1)Nc1ccc(F)cc1,3.4%
10,O=C(CN1c2cccc3cccc(c23)S1(=O)=O)Nc1ccccc1,24.3%
11,Nc1ncncc1-c1ccc2ccccc2c1,-7.48%
12,O=C(O)C(=O)O.O=S(=O)(c1ccc(F)cc1)N1CCC(N2CCCCCC2)CC1,-26.3%
13,CCCOc1ccc(C(=O)N2CCN(c3ccc(NC(=O)CC)cc3Cl)CC2)cc1,-77%
14,O=C(CN1CCN(C(=O)c2ccco2)CC1)Nc1cccc(S(=O)(=O)N2CCCC2)c1,-16.2%
15,S=C(Nc1ccc2cn[nH]c2c1)Nc1ccccc1Cl,-4.68%
16,COc1ccccc1NC(=O)/C(=C\c1cccnc1)NC(=O)c1ccccc1,-65.5%
17,COc1ccc(Nc2nc(N)nc(CSC(=S)N3CCN(c4ccccc4)CC3)n2)cc1,14.1%
18,CCCN(CCC)S(=O)(=O)c1ccc2c(c1)CCCN2C(C)=O,-47.2%
19,CCn1c(O)c(C=NCc2cccs2)c(=O)[nH]c1=O,-6.15%

# — PMC4336329 (PLoS ONE, 2015)
